“And” between values parts separate entries of the source, which are not always exact repeats. Equal values may be shown once. Records with an inconclusive call do not appear. A structure can be active in one record and inactive in another. The source made the active and inactive calls. Unless noted, calls come from the whole dose curve; as a rule, active = well fitted curve in either direction with a large enough effect (not every such curve was filed as active); inconclusive = small, poorly fitted or top-dose-only effect, or another doubt; inactive = flat fitted curve, though single readings scatter.
Columns and labels:
[1] = AP1 Signaling Pathway (AID 357); details: ME-180 AP-1-bla reporter, EGF-induced, beta-lactamase ratio, 5 h;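 note: ME-180 reporter cells stimulated with EGF at its EC50 level; % is set by controls: 0 for no effect and ±100 for the full control effect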
Method in brief: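 Cells are seeded overnight, exposed to compound titrations and an EC50 level of EGF for 5 hours at 37 °C, then loaded with CCF4 dye for 2.5 hours. Beta-lactamase activity under the AP-1 element is read as a blue/green ratio.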

[2] = NFAT Signaling Pathway (AID 444); details: Jurkat NFAT-bla M1, carbachol, beta-lactamase ratio, 5 h;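 note: carbachol stimulus at about its EC50 of 1 µM final; % is set by controls: 0 for no effect and ±100 for the full control effect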
Method in brief: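 Jurkat cells carrying an NFAT-driven β-lactamase reporter and co-transfected muscarinic M1 receptor were treated with compound plus carbachol (1 uM final, an EC50 level) for 5 h at 37 °C. CCF4 loading followed for 1 h at RT; 460/530 nm ratio gave %activity.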

[3] = target: Glucocorticoid receptor (Homo sapiens) (UniProt P04150); assay: GR-GFP Redistribution (AID 450;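 active = compounds whose dose series gives a full or clear partial fitted curve of increased nuclear translocation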; note: potency is the fitted concentration of half-maximal effect); details: U2OS GR-GFP nuclear translocation, laser cytometry, 2 h
[4] = target: Mitogen-activated protein kinase 10 (Mus musculus) (UniProt Q61831); assay: JNK3 AlphaScreen Assay (AID 530); details: JNK3 lysate, c-Jun phosphorylation; series mostly up to 57.1 µM;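 note: kinase came from lysate of stimulated human HepG2 cells; signal reports phosphorylation of biotinylated GST-cJun 1-79 at Ser73 with 10 µM ATP; % is set by controls: 0 for no effect and ±100 for the full control effect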
Method in brief: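 Inhibitors reduce antibody binding to phosphorylated biotin-cJun, lowering AlphaScreen luminescence. Lysates from HepG2 cells pre-activated by IL-1beta plus TNF-alpha supplied JNK3; compounds were titrated.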

[5] = target: 3',5'-cyclic-AMP phosphodiesterase 4B (Homo sapiens) (UniProt Q07343); assay: qHTS Assay for Inhibitors of PDE-IV (AID 607; active = well fitted activation curve with a large enough effect in the main read-out, with a control signal flat, not every such curve was filed as active; note: potency is the fitted concentration of half-maximal effect); details: HEK293 ACTOne CNG channel cells, membrane potential fluorescence; series mostly up to 22.9 µM
Method in brief: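 Live HEK293 cells with a modified cyclic nucleotide-gated (CNG) channel report intracellular cAMP via membrane-potential dye fluorescence (ex 535/em 590 nm). Endogenous PDE-IV was targeted. Compounds were tested at up to 22.9 uM final; RO 20-1724 100 uM served as control.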

[6] = target: Cytochrome P450 1A2 (Homo sapiens) (UniProt P05177); assay: p450-cyp1a2 (AID 410; calls by dose curve; note: potency is the fitted concentration of half-maximal effect;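 for activity change, negative = inhibition: -100% = full effect of reference inhibitor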); details: recombinant CYP1A2, luciferin-ME demethylation, luminescence; series mostly up to 57 µM
Method in brief: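 Luminescent readout of luciferin formed from Luciferin-ME by human CYP1A2; data normalized against complete inhibition by 57 uM furafylline. Enzyme 20nM, substrate 100uM at Km, 100mM KPO4 buffer, 60 min reaction at room temperature.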

[7] = Stat Signaling Pathway (AID 446); details: ME-180 (cervical carcinoma) SIE beta-lactamase reporter, IL-6 stimulated, 5 h;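 note: ME-180 cervical cancer cells given 40 pM IL-6 alongside compound; SIE-controlled beta-lactamase reporter measured as 460/530 nm FRET emission ratio; % is set by controls: 0 for no effect and ±100 for the full control effect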
Method in brief: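 IL-6/STAT signaling read in ME-180 cells via an SIE beta-lactamase reporter. Stimulus was 40 pM IL-6 (its AC50) for 5 hrs, so both activation and inhibition register.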

[8] = Cell Viability - BJ (AID 421; calls by dose curve;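 note: potency is the fitted concentration of half-maximal effect; cells exposed to compound for 40 hours at 37 °C before readout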); details: BJ fibroblast viability, qHTS
Method in brief: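 Quantitative HTS: ATP depletion in BJ cells after 40 hr compound exposure in complete culture medium, detected with CellTiter-Glo; AC50 from standard Hill fits.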

[9] = Cell Viability - Hek293 (AID 427;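 active = compounds whose dose-response curve shows a full or clear partial loss of cell viability, called from curve shape rather than a numeric limit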;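 note: potency is the fitted concentration of half-maximal effect; cells exposed to compound for 40 hours at 37 °C before reading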); details: qHTS
Method in brief: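 AC50 values derive from Hill-modelled concentration-response of ATP-based luminescence, normalized between DMSO-only and 100 uM tamoxifen controls. Cells were exposed in complete culture medium for 40 hr at 37 °C before detection.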

[10] = Cell Viability - MRC5 (AID 434; calls by dose curve;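 note: potency is the fitted concentration of half-maximal effect; potency reflects cytotoxicity seen as loss of intracellular ATP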); details: MRC5 lung fibroblast viability, qHTS
Method in brief: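 MRC5 normal human lung fibroblasts (1500/well) were treated with compounds for 40 hr at 37 °C in complete medium, and viable cells were measured as intracellular ATP by CellTiter-Glo luminescence. AC50 came from Hill fits, normalized to DMSO and 100 uM tamoxifen.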

[11] = Cell Viability - SK-N-SH (AID 435; calls by dose curve;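 note: potency is the fitted concentration of half-maximal effect; compound exposure lasted 40 h at 37 °C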); details: SK-N-SH neuroblastoma cell viability qHTS
Method in brief: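 SK-N-SH human neuroblastoma cells (1500/well) were exposed to compounds in complete medium for 40 h at 37 °C, and intracellular ATP was then measured by CellTiter-Glo luminescence. AC50 was taken from Hill fits, normalized to DMSO and 100 uM tamoxifen.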

[12] = Cell Viability - N2a (AID 540; active = well fitted curve in the direction sought with a large enough effect; an effect the other way counts as inactive or inconclusive;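 note: plate controls were DMSO alone for no effect and tamoxifen control for full effect; nearly all actives have a fitted effect of over 45% in size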); details: N2a mouse neuroblastoma cell viability; activity change, negative = cytotoxicity: at 92.2 µM (top of the series)
Method in brief: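 Luminescent ATP signal (CellTiter-Glo, 20 min at room temperature) served as the viability read-out after N2a cells were treated with compounds for 40 hours at 37 °C. Concentration-response data were fitted to the Hill equation for AC50.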

[13] = Cell Viability - NIH 3T3 (AID 541; active = well fitted curve in the direction sought with a large enough effect; an effect the other way counts as inactive or inconclusive;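 note: plate controls were DMSO alone for no effect and tamoxifen positive control for full effect; nearly all actives have a fitted effect of over 25% in size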); details: NIH 3T3 cell viability, qHTS; series mostly up to 92.2 µM
Method in brief: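 Luminescent ATP signal (CellTiter-Glo) served as the viability read-out after NIH 3T3 cells were exposed to compounds over a concentration range for 40 hr at 37 °C. Hill-equation modelling of concentration-response data gave AC50.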

[14] = Cell Viability - H-4-II-E (AID 543; active = well fitted curve in the direction sought with a large enough effect; an effect the other way counts as inactive or inconclusive; note: % is set by controls: 0 for no effect and ±100 for the full control effect; nearly all actives have a fitted effect of over 35% in size); details: H-4-II-E rat hepatoma viability; series mostly up to 92.2 µM
Method in brief: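 Luminescent ATP signal (CellTiter-Glo) served as the viability read-out, with cytotoxicity seen as a concentration-dependent ATP drop. Cells were treated for 40 hours in complete medium. AC50 values derive from Hill-equation modelling.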

[15] = Cell Viability - SH-SY5Y (AID 544; active = well fitted curve in the direction sought with a large enough effect; an effect the other way counts as inactive or inconclusive; note: nearly all actives have a fitted effect of over 55% in size); details: SH-SY5Y neuroblastoma cell viability; series mostly up to 92.2 µM
Method in brief: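 Luminescent ATP read-out (CellTiter-Glo) measures loss of viable SH-SY5Y neuroblastoma cells after 40 hr compound exposure at 37 °C. AC50 values derive from standard Hill modelling of qHTS concentration-response data.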

[16] = Cell Viability - Mesenchymal (AID 546; active = well fitted curve in the direction sought with a large enough effect; an effect the other way counts as inactive or inconclusive;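 note: cells exposed to compound for 40 hours before reading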); details: mesenchymal cells viability, qHTS; series mostly up to 91.7 µM
Method in brief: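 Normal human renal glomerulus-derived kidney mesenchymal cells, 1000 per well in complete medium, were treated with compounds for 40 hr at 37 °C. Viability was read as intracellular ATP by CellTiter-Glo luminescence; AC50 values came from Hill-equation fits of qHTS concentration-response data.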

[17] = Cellular Toxicity (caspase-3) HepG2 (AID 654; active = well fitted curve in the direction sought with a large enough effect; an effect the other way counts as inactive or inconclusive;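 note: cells exposed to compound for 16 hours before reading; 0% = DMSO alone and 100% = caspase signal from 100 µM tamoxifen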); details: HepG2 caspase-3 activation, luminescence, 0% = DMSO only, 100% = tamoxifen; series mostly up to 92.2 µM
Method in brief: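 Cells plated 5 hr at 37 °C, compound added, incubated 16 hr at 37 °C. Caspase-Glo 3/7 reagent followed, 20 min at room temperature, then luminescence read. Activation scored as signal increase; AC50 from Hill fit.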

[18] = Cellular Toxicity (caspase-3) Jurkat (AID 655; active = well fitted curve in the direction sought with a large enough effect; an effect the other way counts as inactive or inconclusive;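 note: cells exposed to compound for 16 h at 37 °C before reading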); details: Jurkat caspase-3 activation, luminescence, DMSO = 0%, tamoxifen = 100%; series mostly up to 92.2 µM
Method in brief: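 Jurkat cells (5000/well) in complete medium were treated with compounds for 16 hr at 37 °C, then Caspase-Glo 3/7 luminescence was read after 20 min at room temperature. Data normalized to DMSO (basal) and 100 uM tamoxifen (100%); AC50 from Hill fit.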

[19] = Cellular Toxicity (caspase-3) HUV-EC-C (AID 656; active = well fitted curve in the direction sought with a large enough effect; an effect the other way counts as inactive or inconclusive); details: HUV-EC-C cells, caspase-3 activation (apoptosis), vehicle = 0, 100 µM tamoxifen = 100%; series mostly up to 92.2 µM
Method in brief: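 HUV-EC-C endothelial cells, 1000/well, were pre-incubated 5 hr at 37°C, then exposed to compounds for 16 hr at 37°C. Caspase-Glo 3/7 luminescence was read after 20 min at room temperature. AC50 came from Hill fits, normalized to DMSO and 100 uM tamoxifen.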

Glucocorticoid receptor (Homo sapiens), sequence (P04150 whole entry, looked up): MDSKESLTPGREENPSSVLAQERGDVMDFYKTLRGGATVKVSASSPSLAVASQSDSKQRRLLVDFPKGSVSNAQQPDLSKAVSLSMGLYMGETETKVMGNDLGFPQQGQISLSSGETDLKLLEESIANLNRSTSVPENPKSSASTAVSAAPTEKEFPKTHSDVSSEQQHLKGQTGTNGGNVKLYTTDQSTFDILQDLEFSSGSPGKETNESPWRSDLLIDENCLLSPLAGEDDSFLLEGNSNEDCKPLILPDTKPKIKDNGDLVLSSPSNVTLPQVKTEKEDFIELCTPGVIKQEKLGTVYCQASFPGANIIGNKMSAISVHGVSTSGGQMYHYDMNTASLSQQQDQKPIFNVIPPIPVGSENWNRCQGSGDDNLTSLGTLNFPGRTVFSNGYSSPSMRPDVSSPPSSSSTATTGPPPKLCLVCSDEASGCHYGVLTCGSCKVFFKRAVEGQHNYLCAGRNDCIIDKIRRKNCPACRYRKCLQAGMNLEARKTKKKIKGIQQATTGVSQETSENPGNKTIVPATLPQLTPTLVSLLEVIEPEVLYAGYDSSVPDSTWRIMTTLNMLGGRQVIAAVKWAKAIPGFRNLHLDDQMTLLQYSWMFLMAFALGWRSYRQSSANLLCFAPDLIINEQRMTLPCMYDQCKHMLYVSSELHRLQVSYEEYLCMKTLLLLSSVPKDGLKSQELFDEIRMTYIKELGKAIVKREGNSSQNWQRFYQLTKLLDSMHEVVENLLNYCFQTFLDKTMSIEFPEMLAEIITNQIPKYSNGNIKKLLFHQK
3',5'-cyclic-AMP phosphodiesterase 4B (Homo sapiens), sequence (Q07343 whole entry, looked up): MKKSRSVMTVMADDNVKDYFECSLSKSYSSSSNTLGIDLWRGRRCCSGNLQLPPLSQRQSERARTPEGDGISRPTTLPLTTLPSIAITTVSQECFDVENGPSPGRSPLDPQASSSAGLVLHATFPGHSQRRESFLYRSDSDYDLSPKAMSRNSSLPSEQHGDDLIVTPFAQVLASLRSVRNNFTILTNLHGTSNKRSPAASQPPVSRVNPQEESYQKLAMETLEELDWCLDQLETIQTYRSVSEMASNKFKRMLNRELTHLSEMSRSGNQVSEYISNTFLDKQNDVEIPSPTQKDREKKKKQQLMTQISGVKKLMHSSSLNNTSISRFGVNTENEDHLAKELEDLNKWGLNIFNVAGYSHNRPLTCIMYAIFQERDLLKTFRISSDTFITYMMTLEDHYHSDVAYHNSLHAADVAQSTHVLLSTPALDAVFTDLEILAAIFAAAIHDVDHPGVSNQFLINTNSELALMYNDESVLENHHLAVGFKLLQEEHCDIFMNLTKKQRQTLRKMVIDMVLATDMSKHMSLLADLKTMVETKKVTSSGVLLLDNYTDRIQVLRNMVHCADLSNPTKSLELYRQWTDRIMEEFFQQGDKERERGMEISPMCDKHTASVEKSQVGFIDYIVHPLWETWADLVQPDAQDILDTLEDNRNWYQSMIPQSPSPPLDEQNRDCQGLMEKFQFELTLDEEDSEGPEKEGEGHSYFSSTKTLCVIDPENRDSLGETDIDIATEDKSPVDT
Cytochrome P450 1A2 (Homo sapiens), sequence (P05177 whole entry, looked up): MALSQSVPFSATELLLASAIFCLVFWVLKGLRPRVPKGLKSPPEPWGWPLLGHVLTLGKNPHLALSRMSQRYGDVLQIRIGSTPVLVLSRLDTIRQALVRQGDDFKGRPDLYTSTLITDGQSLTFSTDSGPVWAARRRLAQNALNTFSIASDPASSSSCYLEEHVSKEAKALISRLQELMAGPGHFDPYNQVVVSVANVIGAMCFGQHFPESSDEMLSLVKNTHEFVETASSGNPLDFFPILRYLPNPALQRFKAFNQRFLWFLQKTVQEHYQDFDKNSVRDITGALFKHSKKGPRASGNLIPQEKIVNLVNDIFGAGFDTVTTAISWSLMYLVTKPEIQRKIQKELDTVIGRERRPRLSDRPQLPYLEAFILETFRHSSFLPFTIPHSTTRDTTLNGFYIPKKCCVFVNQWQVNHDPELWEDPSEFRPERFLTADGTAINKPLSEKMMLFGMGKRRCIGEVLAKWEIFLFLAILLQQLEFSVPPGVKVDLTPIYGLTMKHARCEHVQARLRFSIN

CN[C@@H]1C[C@@H](c2ccc(Cl)c(Cl)c2)c2ccccc21
inactive: activity change, negative = inhibition ([1]; at 38 µM (top of the series)) 23.3% | activity change, negative = inhibition ([2]; at 38 µM (top of the series)) -14.3% | Potency [3] > 46 µM | outcome [4] | Potency [5]

COc1ccc2c(c[n+](C)c3c4cc5c(cc4ccc23)OCO5)c1OC
active: Potency [6] 10 µM
inactive: activity change, negative = inhibition ([1]; at 38 µM (top of the series)) 1.37% | outcome [4] | Potency [5]

C[C@]12N[C@H](Cc3ccccc31)c1ccccc12
inactive: activity change, negative = inhibition ([1]; at 38 µM (top of the series)) -6.02% and 8.41% | Potency [6] | activity change, negative = inhibition ([2]; at 38 µM (top of the series)) -11.3% and -3.27% | activity, negative = inhibition ([7]; at 38 µM (top of the series)) 16.1% and 6.66% | outcome [4] | Potency [5]

O=C1CCCN1CC#CCN1CCCC1
inactive: activity change, negative = inhibition ([1]; at 38 µM (top of the series)) 8.1% | Potency [6] | activity, negative = inhibition ([7]; at 38 µM (top of the series)) -7.65% | Potency [3] > 46 µM | outcome [4] | Potency [5]

CC[C@@H]1C(=O)OC[C@@H]1Cc1cncn1C
active: activity change, negative = inhibition ([2]; at 17.2 µM (top of the series)) 75.4% [activator]
inactive: activity change, negative = inhibition ([1]; at 17.2 µM (top of the series)) -3.08% and 5.87% | activity, negative = inhibition ([7]; at 17.2 µM (top of the series)) 1.99% and 5.87%

O=c1cccc2n1CC1CNC[C@H]2C1
inactive and 31.6 µM (active): Potency [6]
inactive: activity change, negative = inhibition ([1]; at 17.2 µM (top of the series)) -4.28% | activity change, negative = inhibition ([2]; at 17.2 µM (top of the series)) -12.9% | activity, negative = inhibition ([7]; at 17.2 µM (top of the series)) 6.88% | Potency [3] > 20.6 µM and > 46 µM | outcome [4] | Potency [5]

O=C(O)CC[N+](=O)[O-]
inactive: activity change, negative = inhibition ([1]; at 38 µM (top of the series)) -8.61% | Potency [6] | activity change, negative = inhibition ([2]; at 38 µM (top of the series)) 10% | activity, negative = inhibition ([7]; at 38 µM (top of the series)) 1.14% | Potency [3] > 46 µM | outcome [4] | Potency [5]

CN(C)[C@@H]1C(=O)C(C(N)=O)=C(O)[C@@]2(O)C(=O)C3=C(O)c4c(O)cccc4[C@@](C)(O)[C@H]3[C@H](O)[C@@H]12
inactive: activity change, negative = inhibition ([1]; at 17.2 µM (top of the series)) 12.6% | Potency [8] > 92 µM | Potency [9] > 92 µM | Potency [10] > 92 µM | Potency [11] > 92 µM | activity change, negative = inhibition ([2]; at 17.2 µM (top of the series)) 0.604% | activity, negative = inhibition ([7]; at 17.2 µM (top of the series)) 3.84% | outcome [4] | activity change, negative = cytotoxicity [12] 0.531% | Potency [13] | Potency [14] | Potency [15] | Potency [16] | outcome [17] | outcome [18] | outcome [19]

CCCN(CCC)[C@@H]1CCc2ccc(O)cc2C1
inactive: activity change, negative = inhibition ([1]; at 38 µM (top of the series)) 4.4% and -2.26% | Potency [6] | activity, negative = inhibition ([7]; at 38 µM (top of the series)) -20.3% and 11.5% | Potency [3] > 46 µM | outcome [4] | Potency [5]

C[C@@H]1O[C@H](C[N+](C)(C)C)C[C@H]1O
inactive: activity change, negative = inhibition ([1]; at 38 µM (top of the series)) 15.5% | Potency [3] > 46 µM | outcome [4]
active: Potency [5] 3.16 µM

Source: PubChem BioAssay (NCATS)
